Measurements published in PubChem BioAssay (EPA / NIEHS).
Several values for one entry are separate records, joined by “and”; a condition that tells them apart may be missing. Identical values can stand only once. Results filed as inconclusive are left out. Activity calls are given as the source filed them. How the source made its calls: active means hit-call score of the fitted dose curve at least 0.9, where 1 is the maximum; inconclusive means response in the unintended direction; inactive means score below 0.9.

These compounds were tested on DIO1 (gene 1733) (assay: CCTE_GLTED_hDIO1: CCTE's human Deiodinase 1 (DIO1) Inhibition Assay, Great Lakes Toxicology and Ecology Division (GLTED) Lab (AID 2283987);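 further: isolated human DIO1 enzyme in a cell-free setup rather than cells; enzyme activity read as free iodide liberated from substrate via Sandell-Kolthoff colorimetry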).
Outline: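 Cell-free hDIO1 assay, triplicate plates. Absorbance of the Sandell-Kolthoff reaction reports enzyme-liberated iodide; iodinated chemicals or nitrite, iron and thiocyanate may interfere.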
With `CCCCCCCCCC[N+](C)(C)CCCCCCCCCC` the AC50 was 40.7 µM (active).
With `NS(=O)(=O)C(F)(F)C(F)(F)C(F)(F)C(F)(F)C(F)(F)C(F)(F)C(F)(F)C(F)(F)F` the AC50 was 26.8 µM (active).
`CC#Cc1cc(C)nc(Nc2ccccc2)n1` was tested, and the AC50 was 27 µM (active).
In the case of `O=C(O)C(F)(F)C(F)(F)C(F)(F)C(F)(F)C(F)(F)C(F)(F)C(F)(F)C(F)(F)C(F)(F)F`, the AC50 is reported as 103 µM (active) and 70.6 µM (active).
In the case of `CCCCCCCCCc1ccc(O)cc1`, the AC50 is reported as 90.3 µM (active).

What follows are compounds tested against Nucleoli Translocation, AR (gene 367) (UniProt P10275) (assay: UPITT_HCI_U2OS_AR_TIF2_Nucleoli_Antagonist: University of Pittsburgh U2OS Androgen Receptor-Transcriptional Intermediary Factor 2 (AR-TIF2) Antagonism High Content Imaging Assay for Nucleoli Translocation (AID 2283997)).
Chain of Nucleoli Translocation, AR (gene 367) (P10275 whole entry, looked up, the tested form may be a part): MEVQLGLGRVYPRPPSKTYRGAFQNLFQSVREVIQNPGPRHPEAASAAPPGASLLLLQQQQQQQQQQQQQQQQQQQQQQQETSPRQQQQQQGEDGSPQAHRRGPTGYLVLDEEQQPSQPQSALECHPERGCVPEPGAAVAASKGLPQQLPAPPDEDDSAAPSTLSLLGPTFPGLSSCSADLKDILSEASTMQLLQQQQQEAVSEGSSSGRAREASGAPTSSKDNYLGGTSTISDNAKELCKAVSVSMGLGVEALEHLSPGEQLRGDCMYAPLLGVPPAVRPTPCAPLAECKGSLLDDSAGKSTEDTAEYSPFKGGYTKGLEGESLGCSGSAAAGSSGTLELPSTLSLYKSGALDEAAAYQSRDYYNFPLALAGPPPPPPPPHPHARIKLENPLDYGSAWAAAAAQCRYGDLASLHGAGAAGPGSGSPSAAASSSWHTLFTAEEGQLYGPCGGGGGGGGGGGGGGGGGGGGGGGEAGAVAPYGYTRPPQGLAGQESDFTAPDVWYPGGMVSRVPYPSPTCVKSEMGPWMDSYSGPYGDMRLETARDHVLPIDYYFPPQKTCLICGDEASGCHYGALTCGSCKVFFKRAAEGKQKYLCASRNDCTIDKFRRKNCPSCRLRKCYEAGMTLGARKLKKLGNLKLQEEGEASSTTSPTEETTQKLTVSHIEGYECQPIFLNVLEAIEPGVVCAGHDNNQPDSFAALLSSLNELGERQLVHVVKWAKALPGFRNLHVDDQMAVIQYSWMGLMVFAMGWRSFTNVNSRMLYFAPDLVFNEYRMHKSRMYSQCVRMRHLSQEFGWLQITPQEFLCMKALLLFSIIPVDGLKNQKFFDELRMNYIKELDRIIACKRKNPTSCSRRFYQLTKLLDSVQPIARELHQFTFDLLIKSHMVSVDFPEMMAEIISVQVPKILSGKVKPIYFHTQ
Outline: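 Compounds are added at 20 uM final concentration in 0.2% DMSO to U2OS cells carrying AR-RFP and TIF2-GFP fusions. Nucleolar AR-RFP fluorescence is then quantified by automated imaging. Antagonism is fitted positively against DHT baseline.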
`CC1=C2C[C@H]3[C@@H](CC=C4C[C@@H](O)CC[C@@]43C)[C@@H]2CC[C@]12O[C@@H]1C[C@H](C)CN[C@H]1[C@H]2C` was tested, and the outcome was “inactive”.
With `CCOC(=O)C(O)(c1ccc(Cl)cc1)c1ccc(Cl)cc1` the AC50 was 13.3 µM (active).
For `Cc1ccccc1CO[C@@H]1C[C@@]2(C(C)C)CC[C@]1(C)O2`, the outcome was “inactive”.
For `CCNc1nc(NC(C)C)nc(SC)n1`, the outcome was “inactive”.
In the case of `NS(=O)(=O)C(F)(F)C(F)(F)C(F)(F)C(F)(F)C(F)(F)C(F)(F)C(F)(F)C(F)(F)F`, the AC50 is reported as 82.7 µM (active).
For `O=C(NC(=O)c1c(F)cccc1F)Nc1cc(Cl)c(OC(F)(F)C(F)F)c(Cl)c1`, the outcome was “inactive”.
In the case of `CCCCCCCCOC(=O)c1ccccc1C(=O)OCCCCCCCC`, the outcome is reported as “inactive”.
In the case of `c1ccc(-c2ccccc2)cc1`, the outcome is reported as “inactive”.
With `C=CC(=O)NCNC(=O)C=C` the outcome was “inactive”.
`c1cc2ccc3cccc4ccc(c1)c2c34` was tested, and the outcome was “inactive”.
In the case of `O=C(N[C@H]1CN2CCC1CC2)c1cc2ccoc2cn1`, the outcome is reported as “inactive”.

Each compound was assayed against Nucleoli Translocation, AR (gene 367) (UniProt P10275) (assay: UPITT_HCI_U2OS_AR_TIF2_Nucleoli_Agonist: University of Pittsburgh U2OS Androgen Receptor-Transcriptional Intermediary Factor 2 (AR-TIF2) Agonism High Content Imaging Assay for Nucleoli Translocation (AID 2283998)).
Outline: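 Red-tagged human androgen receptor co-expressed with GFP-tagged TIF2 serves as the binding reporter. Primary testing used 20 uM final (0.2% DMSO); follow-up dose response covered 0.195 to 50 uM final (0.5% DMSO).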
In the case of `CC1=C2C[C@H]3[C@@H](CC=C4C[C@@H](O)CC[C@@]43C)[C@@H]2CC[C@]12O[C@@H]1C[C@H](C)CN[C@H]1[C@H]2C`, the outcome is reported as “inactive”.
In the case of `CCOC(=O)C(O)(c1ccc(Cl)cc1)c1ccc(Cl)cc1`, the AC50 is reported as 50 µM (active).
For `Cc1ccccc1CO[C@@H]1C[C@@]2(C(C)C)CC[C@]1(C)O2`, the outcome was “inactive”.
For `NS(=O)(=O)C(F)(F)C(F)(F)C(F)(F)C(F)(F)C(F)(F)C(F)(F)C(F)(F)C(F)(F)F`, the AC50 was 30.9 µM (active).
With `O=C(NC(=O)c1c(F)cccc1F)Nc1cc(Cl)c(OC(F)(F)C(F)F)c(Cl)c1` the outcome was “inactive”.
For `c1ccc(-c2ccccc2)cc1`, the outcome was “inactive”.
For `C=CC(=O)NCNC(=O)C=C`, the outcome was “inactive”.
`c1cc2ccc3cccc4ccc(c1)c2c34` was tested, and the outcome was “inactive”.
For `CCC(=O)O[C@H]1CC[C@H]2[C@@H]3CCC4=CC(=O)CC[C@]4(C)[C@H]3CC[C@]12C`, the AC50 was 0.00109 µM (active).
For `O=C(N[C@H]1CN2CCC1CC2)c1cc2ccoc2cn1`, the outcome was “inactive”.
